# Assay results from PubChem BioAssay AID1224858 (National Center for Advancing Translational Sciences (NCATS), 2016).
# Inconclusive results are not listed. The source made the active and inactive calls. The call rests on the fitted dose curve; in most records, active means well fitted inhibition curve with a large enough effect; inconclusive means small, poorly fitted or top-dose-only effect; inactive means no such curve, though single readings can be large or run the other way.
# Experiment: Confirmation assay for measurement of the activity of small molecule inhibitors on Zika virus induced Caspase-3 activity in human astrocytes
# Conditions: ZIKV-induced caspase-3/7 luminescence, 6 h; series mostly up to 46.1 µM; activity, negative = inhibition: at the top concentration
# Description: National Center for Advancing Translational Sciences [NCATS] Johns Hopkins University School of Medicine Florida State University Assay Overview: Increase in the Caspase-3 activity indicates an activation of apoptosis cell death pathway caused by Zika virus infection in certain types of neuronal cells including human neural progenitor cells (hNPCs), astrocytes, and astrocytoma cell line (SNB-19). This cell-based caspase-3 activity assay measures the increased caspase-3 activity in the human astrocytes after a 6-hour Zika virus infection with a luminescence readout. A decrease in the luminescence signal in this assay by small molecule treatment indicates an inhibitory effect of that small molecule on the Zika virus induced caspase-3 activity that may correlate with its effect on reduction of Zika virus caused cell death.
# Assay Protocol Summary: The medium for astrocytes contains AM basal medium (ScienCell, Cat.# 1801), AGS (ScienCell, Cat.# 1801), 10% FBS, and 1% Pen/Strep. A Caspase-Glo 3/7 assay kit (catalog number G8092; Promega, Madison, WI) was used to detect caspase-3 activity induced by Zika virus infection in human cells. The reagent mixture was reconstituted as described in the protocol from the manufacturer. Polystyrene tissue culture treated and PDL coated white plates were obtained from Greiner Bio-One (Monroe, NC). Cells were seeded in 384- or 1536-well assay plates and cultured at 37 C with 5% CO2 for 16 to 20 hours. The typical cell seeding density in the 1536-well plate assay is 350 cells/well in 3 ul medium for astrocytes in tissue culture treated plates. Compounds were added to cells and incubated for one hour before addition of ZIKV solution to cells (2 FFU/cell). After incubation at 37 C with 5% CO2 for 6 hours, the reagent mixture of Caspase-Glo 3/7 assay kit was added to each well, followed by incubation at room temperature for 30 minutes. The luminescence intensity of the assay plates was measured using a ViewLux plate reader (PerkinElmer). Data were normalized by using the cell-containing wells without ZIKV as a negative control (0% induction of caspase 3/7 activity) and wells containing ZIKV infected cells (Caspase-3 activity induced) as a positive control (100% induction of caspase 3 activity). The percentage inhibitions of the increased Caspase-3 activity by small molecule inhibitors were then calculated.
Compound,"activity, negative = inhibition",Potency
CN(C)c1ccc2cc(C(=O)N[C@@H](CCCN=C(N)CCl)C(=O)NCc3ccccc3)ccc2c1,-11.3% (inactive),
O=C(CS)Nc1ccccc1,14% (inactive),
COc1ccc(-c2cc(=O)c3c(O)cc(O)cc3o2)cc1O,,13.8 µM (active)
O=C1c2ccccc2-[n+]2ccc3c([nH]c4ccccc43)c21,,7.74 µM (active)
COc1cc2nc(N3CCN(C(=O)C4CCCO4)CC3)nc(N)c2cc1OC (stereo not given),,10.9 µM (active)
N#C/C(=C\c1ccc(O)c(O)c1)C(=O)Nc1ccccc1,,21.8 µM (active)
Nc1cc(C(F)(F)F)ccc1S,-8.2% (inactive),
CCCCC1C(=O)N(c2ccccc2)N(c2ccc(O)cc2)C1=O (stereo not given),-36.2% (inactive),
COc1cc2nc(-c3ccc(N4CCN(C)CC4)cc3)nc(NCCN3CCOCC3)c2cc1OC,-9.03% (inactive),
CCCCCNC(=O)N1CCC(CN(Cc2ccc(Cl)cc2)Cc2ccc([N+](=O)[O-])s2)C1 (stereo not given),17.4% (inactive),
CN(C)c1cc(NC(=O)CNC(C)(C)C)c(O)c2c1C[C@@H]1C[C@H]3[C@H](N(C)C)C(=O)C(C(N)=O)=C(O)[C@@]3(O)C(=O)C1=C2O,-3.13% (inactive),
CC=CC[C@@H](C)C(=O)[C@H]1C(=O)N[C@@H](C(C)C)C(=O)N(C)CC(=O)N(C)[C@@H](CC(C)C)C(=O)N[C@@H](C(C)C)C(=O)N(C)[C@@H](CC(C)C)C(=O)N[C@@H](C)C(=O)N[C@H](C)C(=O)N(C)[C@@H](CC(C)C)C(=O)N(C)[C@@H](CC(C)C)C(=O)N(C)[C@@H](C(C)C)C(=O)N1C,3.51% (inactive),
C[C@H](NC(=O)C(=O)Nc1ccccc1C(C)(C)C)C(=O)N[C@@H](CC(=O)O)C(=O)COc1c(F)c(F)cc(F)c1F,,0.245 µM (active)
Cc1nc(-c2ccc(OCC(C)C)c(C#N)c2)sc1C(=O)O,,2.18 µM (active)
Cc1cccc(/C=C/c2ccccc2)n1,,10.9 µM (active)
CC1(C)OC2=C(C(=O)c3ccccc3C2=O)[C@H](NCc2ccccc2)[C@H]1O,,35.5 µM (active)
NC(=O)c1cccc2[nH]c(-c3ccc([C@H]4CCCN4)cc3F)nc12,,13.8 µM (active)
CCCCCCCC/C=C/C(=O)O,-26.5% (inactive),
CC(C)(C)COc1ccc(-n2cc(C(=O)O)cn2)cc1C#N,,7.08 µM (active)
O=c1oc2cc(O)ccc2s1,-9.23% (inactive),

Compound,"activity, negative = inhibition",Potency
O=C(Oc1ccccc1)c1cccc(C(=O)Oc2ccccc2)c1,,6.31 µM (active)
O=C(O)CCC(=O)c1ccc(-c2ccccc2)cc1,,19.5 µM (active)
C[C@@H](N)c1ccc(C(=O)Nc2ccnc3[nH]ccc23)cc1,0.169% (inactive),
O=C(Nc1ncc([N+](=O)[O-])s1)c1cccs1,,1.95 µM (active)
O=C(O)c1cc([N+](=O)[O-])ccc1NCCCc1ccccc1,,8.69 µM (active)
CCN1CCC(n2cc(CNc3cc(Cl)c4ncc(C#N)c(Nc5ccc(F)c(Cl)c5)c4c3)nn2)CC1,-8.22% (inactive),
Cc1cccc(C#Cc2ccccc2)n1,,6.15 µM (active)
CCN1/C(=C/C=C/c2sc3ccccc3[n+]2CC)Sc2ccccc21,11.1% [at 23.8 µM] (inactive),
Cc1ccc(C(=O)c2ccc(CC(=O)O)n2C)cc1,-0.261% (inactive),
Cc1oncc1C(=O)Nc1ccc(C(F)(F)F)cc1,,3.88 µM (active)
Oc1ccc(/C=C/c2cc(O)cc(O)c2)cc1,,15.5 µM (active)
CN(C)CCCSc1ccccc1NC(=O)/C=C/c1ccccc1,,13.8 µM (active)
Cc1cc(O)c2c(c1)C(=O)c1cc(O)cc(O)c1C2=O,,2.75 µM (active)
O=C(Nc1cc2cc[nH]c2cn1)c1ccccc1,,4.35 µM (active)
CN1CC(=O)N/C1=N/C(=O)Nc1cccc(Cl)c1,,10.9 µM (active)
C/C(=N\O)c1ccc(OCC(=O)N2CCCCC2)cc1,,9.75 µM (active)
Cc1nc(N)sc1-c1ccnc(Nc2ccc(N3CCOCC3)cc2)n1,-7.98% (inactive),
COc1ccc(C=CC(=O)Nc2ccccc2C(=O)O)cc1OC,,17.3 µM (active)
COc1ccnc2c1CCCCC2S(=O)c1nc2ccccc2[nH]1 (stereo not given),54% (inactive),
Nc1ccc(O)c(C(=O)O)c1,-0.275% (inactive),
